In the library only some 0.39% were active in any assay of this set; here they are far more common.
CCT modulator – cytosolic chaperonin activity modulation; purified chaperonin ATPase assay, HTRF ADP detection, 30 min; AID 651819; 0.3% of 360,000 active; activity change, % (test concentration not listed), hits read low; in the data active = activity change below about -30%; note: % is set by controls: 0 for no effect and ±100 for the full control effect
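ATPase activity: ADP formed was measured by HTRF Transcreener (665/615 nm ratio) after 30 min at 37 deg C with 10 uM ATP. Compounds screened at one 76 uM concentration against 40 or 20 nM TRiC in Tris pH 7.4/KCl/MgCl2/DTT buffer.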
Apoferritin bind – binds horse apoferritin like a general anesthetic. 0.074% of 350,000 active. AID 485281. Potency, µM (doses to about 77.5 µM), inactives show at the top dose activity change, negative = displacement, most hits filed as inhibitors. apoferritin/1-aminoanthracene competitive binding, fluorescence; note: potency is the fitted concentration of half-maximal effect; % is set by controls: 0 for no effect and ±100 for the full control effect; nearly all actives have a fitted effect of over 20% in size
Target sequence (P02791 2-175 limits assumed): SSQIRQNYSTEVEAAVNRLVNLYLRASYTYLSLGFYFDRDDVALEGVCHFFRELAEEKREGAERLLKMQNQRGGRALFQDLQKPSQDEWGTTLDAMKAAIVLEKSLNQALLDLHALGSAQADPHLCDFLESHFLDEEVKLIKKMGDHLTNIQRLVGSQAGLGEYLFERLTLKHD
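Apoferritin-based anesthetic binding model; compound displacement of fluorescent 1-AMA measured as endpoint fluorescence after 10 minutes at room temperature, scaled to free-ligand and complex controls.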
ERG Ets-DNA blk – ERG Ets/DNA interaction inhibition | fluorescence polarization, His-ERG Ets domain / labelled DNA | 0.028% of 370,000 active | Potency, µM (titrated, usually from 76.9 µM), for the others: top-dose FP activity, negative = inhibition, actives largely listed as inhibitors; active = well fitted inhibition curve with a large enough effect in the polarisation, with a control signal flat; inconclusive = small, poorly fitted or top-dose-only effect, or effect the other way, or a change in a side signal; inactive = no such curve, though single readings can be large or run the other way; the % refers to the polarisation;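 note: polarization taken with two DNA probes labelled with fluorescein and Texas red; potency is the fitted concentration of half-maximal effect; % of control where 0% means no effect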
Target sequence (P11308 whole entry, looked up, the tested form may be a part): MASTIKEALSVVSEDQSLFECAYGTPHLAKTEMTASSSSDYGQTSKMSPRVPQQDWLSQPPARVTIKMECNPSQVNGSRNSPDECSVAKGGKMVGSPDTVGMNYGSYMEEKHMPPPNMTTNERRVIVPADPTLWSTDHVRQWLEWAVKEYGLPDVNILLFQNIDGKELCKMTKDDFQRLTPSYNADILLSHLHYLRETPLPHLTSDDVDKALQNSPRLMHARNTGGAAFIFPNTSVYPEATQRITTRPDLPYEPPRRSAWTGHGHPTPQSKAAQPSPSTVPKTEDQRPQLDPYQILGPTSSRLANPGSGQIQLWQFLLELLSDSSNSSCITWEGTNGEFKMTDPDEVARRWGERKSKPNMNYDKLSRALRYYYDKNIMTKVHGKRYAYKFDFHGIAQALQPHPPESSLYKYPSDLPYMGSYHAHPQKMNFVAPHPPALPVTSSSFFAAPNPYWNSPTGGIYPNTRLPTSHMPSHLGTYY
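His-tagged ERG Ets domain (1 uM in the protein solution; 300mM KCl, 50mM Tris-HCl, 1mM EDTA, 1mM DTT, pH 7.5) received compound, then a probe mix of 5 nM fluorescein-DNA and 100nM Texas-615-DNA. Fluorescence polarization was read for both dyes.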
MmCpn inh – blocks the Methanococcus maripaludis chaperonin Mm-Cpn; purified Mm-Cpn ATPase, ADP Transcreener TR-FRET; Potency, µM (series often up to 76.9 µM), inactives show top-dose activity, negative = inhibition, actives largely listed as inhibitors; 0.031% of 330,000 active; AID 504842; note: potency is the fitted concentration of half-maximal effect; % is set by controls: 0 for no effect and ±100 for the full control effect; nearly all actives have a fitted effect of over 80% in size
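Reaction buffer contained 30 mM Tris pH 7.4, 100 mM KCl, 5 mM MgCl2 and 1 mM DTT. Mm-CPN (25 nM final) hydrolysed 10 uM ATP over 30 min at 37°C; ADP was read by HTRF.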
* = called active by the depositor; ? = inconclusive; nt = not tested or not shown; [ ] = dose if it differs, or a comment. Unless noted, calls come from the whole dose curve; as a rule, active = well fitted curve in the direction sought with a large enough effect; inconclusive = small, poorly fitted or top-dose-only effect, or another doubt; inactive = no such curve, though single readings can be large; an effect the other way counts as inactive or inconclusive.

SMILES | CCT modulator | Apoferritin bind | ERG Ets-DNA blk | MmCpn inh
OC1OC[C@@H](O)[C@@H](O)[C@@H]1O (some centres not stated) | nt | -7.3% | nt | nt
S=C(c1cn(CCOc2cccc3ccccc23)c2ccccc12)N1CCCC1 | -1.0 | -10.5% | 10.8% | 50.1µM*
O=C(CCS(=O)(=O)c1ccc2c(c1)NC(=O)CO2)NCc1ccccc1 | -64.0* | 1.8% | -18.2% | -0.1%
CCc1sc2nc(SCC(=O)Nc3cc(C)on3)n(-c3cccc(OC)c3)c(=O)c2c1C | -36.1* | -15.1% | -14.6% | -3.1%
NCCc1nnc(SCc2c(F)cccc2Cl)o1 | -1.7 | ? | 0.4% | -0.3%
Cc1cc(C(=O)O)ccc1NCc1cccnc1 | -4.1 | -1.5% | -6.3% | -0.3%
Cc1cc2nnc(SCC(=O)Nc3cc(S(=O)(=O)N4CCOCC4)ccc3Cl)n2c2ccccc12 | -53.3* | -12.2% | 1.3% | -5.3%
O=C1c2ccccc2C(=O)N1c1cccnc1 | -43.6* | -4.8% | -11.1% | nt
O=C(Nc1ccccc1)C1=C(c2ccccc2)S(=O)(=O)CCS1(=O)=O | -55.0* | -6.7% | -5.4% | -4.9%
C/C(=C\COc1c2ccoc2cc2oc(=O)ccc12)CCC(O)C(C)(C)O (configuration not stated) | nt | -10.4% | nt | nt
COC(=O)C1=C[C@@H](C(=O)OC)C2C3=C(C(=O)[C@@]2(C)NC(=O)c2ccccc2)[C@H](c2ccccc2)[C@@H]2C(=O)N(c4ccccc4)C(=O)[C@@H]2[C@@H]3C1 (some centres not stated) | nt | -10.2% | nt | nt
Cc1cccc(N(C)C(=O)CCNS(=O)(=O)c2ccc3c(c2)CCN3C(=O)C2CC2)c1 | nt | 1.0% | -3.2% | nt
COc1cccc(NS(=O)(=O)c2ccc3[nH]cc(C(=O)NC4CCCCC4)c(=O)c3c2)c1 | nt | ? | -0.2% | nt
CCOc1ccc(NC(=O)CCNS(=O)(=O)c2ccc3c(c2)CCCC(=O)N3)cc1 | nt | 5.1% | 2.9% | nt
Clc1ccc(-c2cccc3nccn23)c(Cl)c1 | -76.5* | nt | nt | nt
COc1cc(NC(=O)Nc2cccc([N+](=O)[O-])c2)cc(OC)c1 | -52.9* | -17.6% | 1.3% | -0.8%
CCCC[C@@H]1CCCO[C@@](C(=O)NCc2ccc(S(C)(=O)=O)cc2)(C(F)(F)F)C1 | nt | -14.1% | nt | nt
O=C(C[C@H]1C[C@H](C(=O)N2CCCCC2)[C@@]2(CCc3ccccc3)c3[nH]c4cc(-c5ccco5)ccc4c3CCN2C1=O)NCc1ccco1 | 1.2 | nt | 17.7% | -6.6%
Cc1ccc2nc(NC(=O)CSc3nccn3Cc3ccc(F)cc3)sc2c1 | nt | 36.3% | -14.7% | nt
Cc1cc2ccccc2n1CCNC(=O)C(C)(C)C | -3.2 | -7.5% | 22.4µM* | 0.3%
O=C(CCCN1C(=O)c2cccc3cccc(c23)C1=O)OCC(=O)N1CCCCC1 | 0.5 | nt | nt | nt
CCCCCCCCCCCCCCCC[n+]1cccc(C(=O)N(CC)CC)c1 | -1.5 | 15.8µM* | 17.4% | -1.5%
CCCCc1ccc(NC(=O)Nc2cc(C)nn2C)cc1 | -111.3* | -20.3% | 31.6µM* | 1.3%
CN(C)c1ccc(/C=C/c2ccc3ccccc3n2)cc1 | -2.3 | 43.0% | 5.7% | -6.0%
N#C/C(C(N)=O)=c1/ccc2c(c1)N1C3=C(CCCC3)CC3CCCCC31N=2 (configuration not stated) | -37.3* | ? | -3.2% | -6.0%
SMILES | CCT modulator | Apoferritin bind | ERG Ets-DNA blk | MmCpn inh
COc1ccc([C@@H]2CC(=O)c3c(O)cc(O[C@@H]4O[C@H](CO)[C@@H](O)[C@H](O)[C@H]4OC4O[C@@H](C)[C@H](O)[C@@H](O)[C@H]4O)cc3O2)cc1O (some centres not stated) | nt | 0.7% | nt | nt
CCc1nnc(NC(=O)CCC(=O)N2CCN(Cc3ccccc3)CC2)s1 | -93.4* | -7.8% | nt | -0.2%
CCOC(=O)c1c(NC(=O)C2=C(C)NC(=S)NC2c2ccccc2C(F)(F)F)sc(C)c1C (configuration not stated) | -1.4 | 0.4% | 35.5µM* | -3.5%
CCC(CC)C(=O)NCc1ccc2c(c1)cc(C)n2C | 0.8 | -10.2% | -6.1% | -4.5%
CCN(CC)CCNC(=O)c1ccc2nc(CCc3ccccc3)oc2c1 | nt | ? | 1.0% | nt
Cc1cc2nc3ccc(N(C)C)cc3nc2cc1N | -39.8* | nt | ? | nt
Cc1onc(-c2ccccc2Cl)c1C(=O)NCCn1c(C)cc2ccccc21 | 0.8 | -16.4% | 31.6µM* | ?
Cc1cc(NC(=O)CSc2nc3ccccc3cc2C#N)no1 | -93.6* | -6.0% | 0.6% | -5.8%
O=c1[nH]c(CCl)nc2cc(-c3ccc(F)cc3)sc12 | -39.5* | 1.4% | -10.0% | 0.3%
O=C(OC1CCOC1=O)c1cc(-c2cccs2)nc2ccccc12 (configuration not stated) | -74.0* | 141.6% | -9.4% | -10.7%
O=C(OCc1c(F)cccc1Cl)c1cnccn1 | -40.4* | -9.3% | 6.2% | 0.8%
Cc1cc(C)c(NC(=O)C2CCN(C(=O)N3CCOc4ccccc43)CC2)c(C)c1 | nt | ? | -0.5% | nt
CCOC(=O)C1CCN(C(=O)Cn2nc(C)n3cccc3c2=O)CC1 | 0.4 | -13.0% | -12.9% | 2.8%
Cc1ccc(C2=N/C(=C\c3ccc(F)cc3)C(=O)N2)cc1 | -43.9* | nt | 6.4% | -1.0%
CCOc1ccc(/C=C2\SC(=O)N(CCNC(=O)C3COc4ccccc4O3)C2=O)cc1OC (configuration not stated) | -34.5* | 4.0% | 3.6% | 1.9%
Cc1ccc(C)c(N(C)C(=O)CCNC(=O)Cn2cnc3ccccc3c2=O)c1 | nt | -1.3% | -2.9% | nt
CC1Sc2ccc(S(=O)(=O)N3CCC(C(=O)NCc4ccco4)CC3)cc2NC1=O (configuration not stated) | -33.8* | -9.5% | 0.3% | 3.1%
Cc1cc(-c2nc3ncccc3o2)ccc1NC(=O)c1ccc(Cl)cc1 | nt | -8.8% | -0.8% | nt
CC(C)CCNC(=O)c1cn(CC(C)C)c(=O)c2c1c1ccccc1n2C | -41.1* | -9.1% | 5.7% | 0.1%
CC1(C(=O)N2CC3(CC(c4cccc(NC(=O)CC(c5ccccc5)c5ccccc5)c4)=NO3)C[C@@H]2C(N)=O)CC1 (some centres not stated) | -0.3 | -11.6% | 5.6% | 0.5%
CCc1ccccc1NC(=O)CC(c1ccc(F)cc1)N1Cc2ccccc2C1=O (configuration not stated) | nt | 11.2% | -9.2% | nt
COc1ccccc1C1/C(=C(\O)c2ccc3c(c2)OCCO3)C(=O)C(=O)N1Cc1cccnc1 (configuration not stated) | -4.8 | -8.5% | -11.4% | -7.5%
COc1cc(-c2nc3c4ccccc4nc(=S)n3[nH]2)cc(OC)c1OC | -36.6* | 1.8% | -3.7% | 1.1%
CCCNC(=O)CSc1nccn1Cc1ccc(OC)cc1 | -1.2 | -13.8% | 6.1% | -0.1%
CCOC(=O)c1cc(S(=O)(=O)Nc2cc(F)ccc2C)[nH]n1 | nt | -2.7% | -0.2% | nt
CCCCNC(=O)c1nn(-c2ccc(C)cc2)c(=O)c2c1c1ccccc1n2C | nt | 0.0% | -8.5% | nt
CCC/C(=N\NC(=O)CNC(=O)c1ccc(Cl)cc1)c1ccccc1 | -1.8 | 15.8µM* | 1.3% | 5.2%
COc1ccc(C(=O)C[n+]2ccc3c(c2)nc(-c2ccccc2)n3C)cc1 | -36.1* | 3.3% | -4.8% | 0.7%
Cc1ccc2c(C)c(C(=O)NCCN3CCCC(O)C3)oc2c1C (configuration not stated) | -37.9* | -6.5% | 4.8% | 0.7%
